Assay outcomes (PubChem BioAssay)
Hits are enriched below; roughly 2.4% of the tested compounds scored in any of these assays.
STAT3 inh-1: reduces IL-6 driven STAT3 reporter signal. U3A cells, IL-6 STAT3-luciferase reporter, luminescence; host cell line lacks STAT1. inhibition, % at 5.5 µM. 0.89% of 190,000 active. AID 862;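 active = inhibition above the mean inhibition across all screened compounds plus 3 SD, cut at about 44% in these data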
HSP90 inh: blocks HSP90-mediated luciferase refolding in reticulocyte lysate; Rabbit reticulocyte lysate, luciferase refolding luminescence, 3 h; inhibition, % at 5.6 µM; 0.91% of 290,000 active;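 active = inhibition above the screen-wide mean plus 3 SD, computed separately per campaign, cut at about 16% in these data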;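 also: inhibitors lower the luminescence because luciferase stays unfolded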
HSF1 inh: HSF1 inhibition; NIH3T3-HGL HSE-luciferase, MG132-induced, luminescence 8 h; hits give low values; activity change, negative = inhibition, % at 7.5 µM (by protocol); 0.77% of 300,000 active;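 active = more than half of replicate wells show activity change below -50%, luminescence cut by over half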;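 also: luciferase reports HSF-1 transcriptional activity via heat shock element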
PPC-1+TRAIL kill: kills PPC-1 cancer cells in the presence of TRAIL; PPC-1 cells + TRAIL, ATPLite viability luminescence; cell killing (% activity), % at 4 µM or 5 µM; 0.41% of 220,000 active;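 active = cell killing above 50% in the first pass at 4 µM, then a duplicate retest at 5 µM averaging 50% or more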
C8 TRAIL sens: sensitizes caspase-8 expressing cells to TRAIL; NB7+C8 cells + TRAIL, ATPlite viability luminescence; inhibition (viability loss, TRAIL sensitization), % at 10 µM; 1% of 360,000 active;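 active = compounds causing at least 50% loss of cell viability in the single-dose screen, relative to plate controls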
STAT1 inh: STAT1 signaling inhibition | inhibition, % at 5.5 µM | AID 920 | 0.35% of 200,000 active | NIH 3T3 STAT1-luciferase reporter, IFN-gamma, luminescence;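 active = inhibition above a set limit, the mean inhibition across all tested compounds plus 3 SD, cut at about 34% in these data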
STAT3 inh-2: STAT3 inhibition, confirmation assay; shares compounds with STAT3 inh-1; U3A cells, IL-6 STAT3 luciferase reporter, luminescence; cell line lacks STAT1; inhibition, % at 5.7 µM; 45% of 1,200 active; AID 1265;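 active = inhibition above the hit cutoff computed for the primary STAT3 screen, cut at about 44% in these data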
NFkB inh STAT3ct: counter-screen for STAT3 inhibitors: NF-kappaB inhibition | shares compounds with STAT3 inh-1 | HEK293T NF-kB luciferase reporter, TNF-alpha induced | inhibition, % at 5.7 µM | 36% of 1,200 active | AID 1308;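 active = inhibition above the mean of solvent-only control wells plus 3 SD, cutoff set per campaign, cut at about 13% in these data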
STAT1 inh STAT3c: STAT1 inhibition in STAT3 inhibitor counter-screen. inhibition, % at 5.7 µM. NIH 3T3 STAT1-luciferase reporter, IFN-gamma induced, luminescence. 27% of 1,200 active. shares compounds with STAT3 inh-1. AID 1317;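 active = inhibition above the mean plus 3 SD of solvent-only control wells, limit set per screening run, cut at about 16% in these data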
PPC1 cytotox: PPC-1 cell cytotoxicity | AID 1447 | PPC-1 viability, ATPlite luminescence, overnight | 50% of 1,200 active | cytotoxicity, % at 5 µM | shares compounds with PPC-1+TRAIL kill;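 active = reconfirmed compounds whose average cytotoxicity reaches 50% or more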
HSP90 confirm: confirmation of HSP90 inhibitors; shares compounds with HSP90 inh; rabbit reticulocyte lysate, luciferase refolding luminescence, 3 h; inhibition, % at 5.9 µM; 64% of 2,300 active; AID 1846; in the data active = inhibition above about 18%
luciferase ctr: blocks native firefly luciferase in HSP90 counter-screen | 48% of 2,300 active | shares compounds with HSP90 inh | purified native firefly luciferase, luminescence | inhibition, % at 5.9 µM;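 active = inhibition above the mean inhibition of all tested sample wells plus 3 SD, cut at about 10% in these data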
Target sequence (P08659 whole entry, looked up): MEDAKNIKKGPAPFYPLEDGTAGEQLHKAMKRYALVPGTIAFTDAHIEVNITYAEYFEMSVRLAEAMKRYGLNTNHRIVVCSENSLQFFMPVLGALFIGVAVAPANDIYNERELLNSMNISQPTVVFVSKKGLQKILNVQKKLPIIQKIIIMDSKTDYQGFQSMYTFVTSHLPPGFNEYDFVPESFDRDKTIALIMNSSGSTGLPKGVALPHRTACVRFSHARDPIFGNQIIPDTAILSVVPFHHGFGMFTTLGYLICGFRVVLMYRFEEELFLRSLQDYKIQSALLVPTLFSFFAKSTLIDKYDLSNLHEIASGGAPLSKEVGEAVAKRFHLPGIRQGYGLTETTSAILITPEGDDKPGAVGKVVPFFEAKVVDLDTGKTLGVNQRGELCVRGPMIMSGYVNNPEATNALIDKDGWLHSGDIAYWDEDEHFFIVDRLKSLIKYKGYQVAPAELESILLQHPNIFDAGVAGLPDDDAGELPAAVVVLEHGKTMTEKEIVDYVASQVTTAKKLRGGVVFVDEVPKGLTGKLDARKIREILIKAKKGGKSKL
A number is an active result; 0 = inactive; - = not tested or not shown.

SMILES	STAT3 inh-1	HSP90 inh	HSF1 inh	PPC-1+TRAIL kill	C8 TRAIL sens	STAT1 inh	STAT3 inh-2	NFkB inh STAT3ct	STAT1 inh STAT3c	HSP90 confirm	luciferase ctr	others
Cc1cc(N2CCOCC2)n2ncc(-c3ccccc3)c2n1	66	51	-61	0	69	0	0	0	0	67	62	PPC1 cytotox=0
O=C(Nc1cccc(O)c1)c1noc2c1CCCCC2	83	60	0	0	60	0	72	29	0	69	57
CN(C)c1ccc(NC(=O)c2cnsn2)cc1	50	26	0	0	0	0	0	0	0	48	40
Cc1ccc2nc(-c3cccc(N)c3)[nH]c2c1	66	18	0	0	68	0	0	0	0	45	33
O=C(NC1CCN(Cc2ccccc2)CC1)c1[nH]c(C(F)(F)F)nc1-c1ccccc1	-	-	-	-	0	-	-	-	-	-	-
CCOc1ccc2nc(-c3ccccc3)[nH]c2c1	50	19	0	0	69	0	0	0	0	21	13	PPC1 cytotox=56
Cc1ccc(-c2nc3ccc([N+](=O)[O-])cc3[nH]2)cc1	77	25	0	0	0	0	0	0	0	42	43
COC(=O)C[C@H]1C[C@H]2c3cc(NC(=O)Nc4ccc(F)cc4)ccc3O[C@H]2[C@@H](CO)O1	-	-	-	-	0	-	-	-	-	-	-
O=C1CC(c2ccc3c(c2)OCO3)Sc2nc3ccccc3n21 (stereo not given)	52	47	-	0	0	0	0	0	0	72	69
Cc1ccc(C(=O)CSc2nnnn2C(C)C)c(C)c1	78	56	0	0	0	0	49	22	0	79	72
CCCNC(=O)c1ccc(-c2nc3ccccc3s2)s1	75	22	0	70	83	0	45	0	0	68	60	PPC1 cytotox=77
O=C(c1cccs1)c1ccc(-c2cccs2)s1	61	29	0	0	51	0	0	0	0	61	53
COc1ccc(OCC(=O)Nc2nccs2)cc1	69	31	0	0	0	0	0	0	0	60	39
O=C(Nc1nc2ccccc2[nH]1)c1ccc(F)cc1	72	35	0	73	83	0	0	0	0	57	44	PPC1 cytotox=72
CCOc1ccc(-c2ccc(SCC)nn2)cc1	72	18	-	60	73	0	0	0	0	56	39	PPC1 cytotox=57
CCOC(=O)C1=C(CSc2nc(-c3ccncc3)ccc2C#N)OC(N)=C(C#N)C1c1ccc(OC)cc1 (stereo not given)	0	0	0	0	0	0	-	-	-	-	-	PPC1 cytotox=0
Cc1cc(-c2ccccc2)n2ncc(-c3ccccc3)c2n1	50	22	0	55	62	0	0	0	0	61	55
O=C(/C=C/c1ccccc1Cl)Nc1cccc(O)c1	64	23	0	0	72	0	0	14	17	36	15
CC(=O)NC(c1ccccc1)c1nc(-c2cccc(C#N)c2)cs1 (stereo not given)	-	-	-	-	0	-	-	-	-	-	-
COc1ccc(CNc2oc(COc3ccc(Cl)cc3)nc2C#N)cc1	0	0	0	0	0	0	-	-	-	-	-
COc1ccccc1C(=O)N1CCN(C(=O)[C@H]2O[C@@H](n3ccc(=O)[nH]c3=O)[C@H](O)[C@@H]2O)CC1	-	-	-	-	0	-	-	-	-	-	-
O=C(O)CCCNS(=O)(=O)c1ccc(F)cc1	0	0	0	0	0	0	-	-	-	-	-
CC(=O)c1sc2nc(C)cc(C)c2c1N	0	0	0	0	0	0	-	-	-	-	-
Cc1ccnc(Nc2nc3ccccc3o2)n1	43	22	0	0	0	0	0	0	0	45	22
O=C(N/N=C/c1ccc2c(c1)OCO2)c1ccccn1	55	28	0	58	73	0	0	0	0	57	36	PPC1 cytotox=60
SMILES	STAT3 inh-1	HSP90 inh	HSF1 inh	PPC-1+TRAIL kill	C8 TRAIL sens	STAT1 inh	STAT3 inh-2	NFkB inh STAT3ct	STAT1 inh STAT3c	HSP90 confirm	luciferase ctr	others
CCOc1cccc(/C=N/NC(=S)Nc2ccccc2[N+](=O)[O-])c1O	69	75	-79	0	53	0	0	0	0	71	34
COc1ccc(-c2cc(C)nc3c(-c4ccccc4)cnn23)cc1	51	21	0	0	0	0	0	0	0	45	28
Cc1cc(NCCCn2ccnc2)n2ncc(-c3ccccc3)c2n1	74	34	-	67	77	0	0	25	0	62	56	PPC1 cytotox=62
CC(=O)Nc1ccc(NC(=O)c2cc([N+](=O)[O-])cc([N+](=O)[O-])c2)cc1	-	0	0	-	0	-	-	-	-	-	-
O=C(N/N=C/c1cccc2nccnc12)c1ccccc1O	-	0	0	0	0	-	-	-	-	-	-
CCc1ccc2c(c1)C(=O)c1ccccc1C2=O	0	0	0	0	0	0	-	-	-	-	-
O=C(NCCc1ccccc1)c1ccc(-c2ccc(F)c(F)c2)c2ccoc12	-	-	-	-	0	-	-	-	-	-	-
COc1ccc(C(C)NC(=O)C2CCCO2)cc1OC (stereo not given)	0	0	0	0	0	0	-	-	-	-	-	PPC1 cytotox=0
COc1ccc(O)c(C(=O)CC(=O)c2ccccc2)c1	70	24	0	60	-	0	0	0	0	0	0	PPC1 cytotox=58
O=C(Nc1ccc(F)cc1)Nc1ccc2c(c1)CCC2	-	0	0	-	0	-	-	-	-	-	-
Cc1ccc(-c2nc(SC(C)C(=O)NC3CC3)n[nH]2)cc1 (stereo not given)	-	-	-	-	0	-	-	-	-	-	-
CCCCC1Cc2[nH][nH]c(=O)c2C(c2ccc(F)cc2)O1 (stereo not given)	-	-	-	-	0	-	-	-	-	-	-
CCCCC(=O)NC(c1ccco1)c1cc(Cl)c2cccnc2c1O (stereo not given)	0	0	0	-	0	0	-	-	-	-	-
NS(=O)(=O)c1cccc(NC(=O)CSc2n[nH]c(-c3cccs3)n2)c1	-	-	-	-	0	-	-	-	-	-	-
C[C@H]1CN([C@@H](C)CO)C(=O)CCCn2cc(nn2)CO[C@@H]1CN(C)S(=O)(=O)c1ccc(Oc2ccccc2)nc1	-	-	-	-	0	-	-	-	-	-	-
Cc1oc(-c2ccc3c(c2)OCCO3)cc1C(=O)O	64	96	-72	0	0	0	93	56	74	101	91
Cc1nnc(SCC(=O)Nc2ccc(S(N)(=O)=O)cc2)n(N)c1=O	-	-	-	-	0	-	-	-	-	-	-
O=[N+]([O-])c1ccccc1NC(=S)N/N=C/c1ccc(O)c(O)c1	68	43	0	0	0	0	48	0	0	0	0
